Results filed as inconclusive are left out. Active and inactive are the calls of the source. Calls come from the whole dose curve; as a rule, active = well fitted curve in the direction sought with a large enough effect; inconclusive = small, poorly fitted or top-dose-only effect, or another doubt; inactive = no such curve, though single readings can be large; an effect the other way counts as inactive or inconclusive.
How the values were obtained:
[1] = qHTS of pediatric cancer cell lines to identify multiple opportunities for drug repurposing: Confirmatory screen for SJ-GBM2 cells (AID 1347116); note: nearly all actives have a fitted effect of over 60% in size; note: potency is the fitted concentration of half-maximal effect
Method in brief: (§1)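 Viability measured as metabolically active cells via CellTiter-Glo luminescence following 48 hours of compound exposure, 11-point dilutions in confirmatory testing. 500-1,000 cells/well plated 5 hours before dosing; controls were DMSO and 2.3 µM bortezomib.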

[2] = qHTS of pediatric cancer cell lines to identify multiple opportunities for drug repurposing: Confirmatory screen for BT-37 cells (AID 1347117); details: BT-37 pediatric cancer cells, viability; activity change, negative = cytotoxic: at 45.9 µM (top of the series); note: nearly all actives have a fitted effect of over 55% in size; note: potency is the fitted concentration of half-maximal effect
Method in brief: (§2)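 Viability after 48 h compound treatment at 37C, 500-1,000 cells/well, read as ATP luminescence with CellTiter-Glo. Primary screens used 11-point (MIPE, 0.78 nM-46 µM) or 8-point (NPC, 0.59 nM-46 µM) final concentrations; follow-up screens used 11-point dilutions.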

[3] = qHTS of pediatric cancer cell lines to identify multiple opportunities for drug repurposing: Confirmatory screen for RD cells (AID 1347124);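 note: cells exposed to compound for 48 h before viability readout; nearly all actives have a fitted effect of over 65% in size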; note: potency is the fitted concentration of half-maximal effect
Method in brief: as §2

[4] = qHTS of pediatric cancer cell lines to identify multiple opportunities for drug repurposing: Confirmatory screen for Rh18 cells (AID 1347125); note: nearly all actives have a fitted effect of over 55% in size; note: potency is the fitted concentration of half-maximal effect
Method in brief: as §2

[5] = qHTS of pediatric cancer cell lines to identify multiple opportunities for drug repurposing: Confirmatory screen for Rh30 cells (AID 1347126); note: nearly all actives have a fitted effect of over 55% in size; note: potency is the fitted concentration of half-maximal effect
Method in brief: as §2

[6] = qHTS of pediatric cancer cell lines to identify multiple opportunities for drug repurposing: Confirmatory screen for Saos-2 cells (AID 1347127); note: nearly all actives have a fitted effect of over 60% in size; note: potency is the fitted concentration of half-maximal effect
Method in brief: as §2

[7] = qHTS of pediatric cancer cell lines to identify multiple opportunities for drug repurposing: Confirmatory screen for OHS-50 cells (AID 1347128);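 note: compound exposure lasted 48 h at 37 degrees C; nearly all actives have a fitted effect of over 55% in size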; note: potency is the fitted concentration of half-maximal effect
Method in brief: as §2

[8] = qHTS of pediatric cancer cell lines to identify multiple opportunities for drug repurposing: Confirmatory screen for NB-EBc1 cells (AID 1347115);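 note: cells exposed to compound for 48 h before the viability read; nearly all actives have a fitted effect of over 45% in size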; note: potency is the fitted concentration of half-maximal effect
Method in brief: as §2

[9] = qHTS of pediatric cancer cell lines to identify multiple opportunities for drug repurposing: Confirmatory screen for TC32 cells (AID 1347118);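 note: potency is the fitted concentration of half-maximal effect; cells exposed to compound for 48 h before the read; nearly all actives have a fitted effect of over 65% in size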
Method in brief: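 TC32 cells, 500-1,000/well in growth medium, compound-treated 48 h at 37 °C; viability from CellTiter-Glo luminescence. Primary screen: MIPE 11-point (0.78 nM–46 µM final), NPC 8-point (0.59 nM–46 µM final); confirmatory at 11-point dilutions.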

[10] = qHTS of pediatric cancer cell lines to identify multiple opportunities for drug repurposing: Confirmatory screen for MG 63 (6-TG R) cells (AID 1347119); note: nearly all actives have a fitted effect of over 55% in size; note: potency is the fitted concentration of half-maximal effect
Method in brief: as §2

[11] = qHTS of pediatric cancer cell lines to identify multiple opportunities for drug repurposing: Confirmatory screen for U-2 OS cells (AID 1347122); note: nearly all actives have a fitted effect of over 65% in size; note: potency is the fitted concentration of half-maximal effect
Method in brief: as §2

[12] = qHTS of pediatric cancer cell lines to identify multiple opportunities for drug repurposing: Confirmatory screen for Rh41 cells (AID 1347123);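 note: potency is the fitted concentration of half-maximal effect; 48 h compound exposure; nearly all actives have a fitted effect of over 60% in size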
Method in brief: as §2

[13] = qHTS of pediatric cancer cell lines to identify multiple opportunities for drug repurposing: Confirmatory screen for SK-N-SH cells (AID 1347129);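 note: cells exposed to compound for 48 h before viability read; nearly all actives have a fitted effect of over 60% in size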; note: potency is the fitted concentration of half-maximal effect
Method in brief: as §2

[14] = system: Zika virus NS2B-NS3 protease; experiment: Primary screen GU AMC qHTS for Zika virus inhibitors (AID 1347154); note: nearly all actives have a fitted effect of over 70% in size
Method in brief: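 Unlinked Zika NS2B hydrophilic domain–NS3 protease complex at 25 nM in 10 mM Tris-HCl pH 8.0, 0.01% Tween 20, with an AMC peptide substrate. Fluorescence change (340/450 nm) over 15 min at room temperature, normalized to controls, fitted to 4-parameter Hill.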

[15] = qHTS of pediatric cancer cell lines to identify multiple opportunities for drug repurposing: Confirmatory screen for control Hh wild type fibroblast cells (AID 1347121); note: nearly all actives have a fitted effect of over 70% in size; note: potency is the fitted concentration of half-maximal effect
Method in brief: as §2

[16] = qHTS of pediatric cancer cell lines to identify multiple opportunities for drug repurposing: Confirmatory screen for DAOY cells (AID 1347114); note: nearly all actives have a fitted effect of over 65% in size
Method in brief: as §1

Compound | Potency [1] | Potency [2] | Potency [3] | Potency [4] | Potency [5] | Potency [6] | Potency [7] | Potency [8] | Potency [9] | Potency [10] | Potency [11] | Potency [12] | Potency [13] | Potency [14] | Potency [15] | Potency [16]
C=C1C(=CC=C2CCC[C@]3(C)[C@@H]([C@H](C)CCCC(C)(C)O)CC[C@@H]23)C[C@@H](O)C[C@@H]1O | inactive | inactive | inactive | inactive | inactive | inactive | inactive | – | – | – | – | – | – | – | – | –
CC(=O)NCC(=O)N1[C@H]2CC[C@H]1c1cc(Nc3ncc(C(F)(F)F)c(NC4CCC4)n3)ccc12 | 5850 nM (active) | – | 13100 nM (active) | 2930 nM (active) | 3690 nM (active) | 585 nM (active) | – | 9270 nM (active) | 46.5 nM (active) | 233 nM (active) | 1850 nM (active) | 1310 nM (active) | 2090 nM (active) | inactive | – | –
COc1ccc2c(c1OC)C(=O)OC2[C@H]1c2c(cc3c(c2OC)OCO3)CCN1C (some centres not stated) | inactive | inactive | inactive | inactive | inactive | inactive | inactive | – | 2930 nM (active) | – | inactive | – | – | inactive | inactive | –
CC(C=CC(=O)NO)=C[C@@H](C)C(=O)c1ccc(N(C)C)cc1 | 2080 nM (active) | 827 nM (active) | 1310 nM (active) | 928 nM (active) | inactive | 1850 nM (active) | – | 585 nM (active) | 414 nM (active) | 1170 nM (active) | – | 1470 nM (active) | 2960 nM (active) | – | – | –
Cc1cnc(Nc2ccc(CN3CCOCC3)cc2)nc1Nc1cccc(S(=O)(=O)NC(C)(C)C)c1 | – | 4650 nM (active) | – | 9270 nM (active) | inactive | 9270 nM (active) | 5220 nM (active) | 10400 nM (active) | 3290 nM (active) | 4140 nM (active) | – | 5220 nM (active) | 5260 nM (active) | inactive | – | –
CCOC(=O)C1=C(C)NC(=S)NC1c1cccc(O)c1 (configuration not stated) | – | – | – | inactive | – | – | – | inactive | 3690 nM (active) | inactive | – | – | – | inactive | – | –
CC(=O)[C@]1(O)Cc2c(O)c3c(c(O)c2[C@@H](O[C@H]2C[C@H](N)[C@@H](O)[C@H](C)O2)C1)C(=O)c1ccccc1C3=O | 369 nM (active) | 329 nM (active) | 737 nM (active) | 6570 nM (active) | inactive | inactive | – | 465 nM (active) | 293 nM (active) | – | 1310 nM (active) | 329 nM (active) | 209 nM (active) | inactive | – | –
COc1ccc(C=Cc2cc(OC)c(OC)c(OC)c2)cc1NC(=O)[C@H](N)CO | 827 nM (active) | 73.7 nM (active) | 131 nM (active) | inactive | 928 nM (active) | 73.7 nM (active) | – | 52.2 nM (active) | 46.5 nM (active) | 46.5 nM (active) | 117 nM (active) | 104 nM (active) | – | inactive | – | –
O=C(Nc1cc2cc[nH]c2cn1)c1ccccc1 | – | 9270 nM (active) | – | 8270 nM (active) | – | – | 10400 nM (active) | 16500 nM (active) | 1850 nM (active) | – | – | – | 10500 nM (active) | inactive | 14700 nM (active) | –
O=C(C=CC#Cc1cccc(NS(=O)(=O)c2ccccc2)c1)NO | 4650 nM (active) | 2610 nM (active) | 5220 nM (active) | 2330 nM (active) | 5220 nM (active) | 2930 nM (active) | 5850 nM (active) | – | 737 nM (active) | 2610 nM (active) | 928 nM (active) | 1650 nM (active) | – | inactive | – | –
O=C1c2c(O)cccc2[C@@H]([C@@H]2O[C@H](CO)[C@@H](O)[C@H](O)[C@H]2O)c2cc(CO)cc(O)c21 | – | – | – | – | – | inactive | inactive | – | – | – | – | – | – | inactive | inactive | inactive
Nc1ncn([C@@H]2O[C@H](CO)[C@@H](O)[C@@H]2O)c(=O)n1 | 16500 nM (active) | 16500 nM (active) | 20800 nM (active) | 20800 nM (active) | 18500 nM (active) | 20800 nM (active) | 5850 nM (active) | 13100 nM (active) | 4650 nM (active) | – | – | 16500 nM (active) | 16600 nM (active) | inactive | – | –
Cn1c(Nc2ccc(C(F)(F)F)cc2)nc2cc(Oc3ccnc(-c4ncc(C(F)(F)F)[nH]4)c3)ccc21 | inactive | – | – | inactive | – | – | – | 16500 nM (active) | 928 nM (active) | 13100 nM (active) | – | – | – | inactive | – | –
C[N+](C)([O-])CCNc1ccc(NCC[N+](C)(C)[O-])c2c1C(=O)c1c(O)ccc(O)c1C2=O | – | – | – | inactive | inactive | – | – | inactive | 4140 nM (active) | inactive | inactive | – | inactive | inactive | – | –
